# Several values for one entry are separate records, joined by “and”; a condition that tells them apart may be missing. Identical values can stand only once. Inconclusive results are not listed. Entries that show only a call come without a potency. A number with no mark means an inactive call. Activity calls are given as the source filed them. Calls follow the shape of the dose curve; as a rule, active = well fitted curve in the direction sought with a large enough effect; inconclusive = small, poorly fitted or top-dose-only effect, or another doubt; inactive = no such curve, though single readings can be large; an effect the other way counts as inactive or inconclusive.
# What was measured:
# CRL-7250 = normal cell line; assay: Cytotoxic Profiling of Annotated Libraries Using Quantitative High-Throughput Screening (AID 1296008); details: Five cell lines viability, CellTiter-Glo ATP luminescence, 48-72 h; max response: hits give low values; also: nearly all actives have a fitted effect of over 60% in size
# Summary of the method: (§1)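 Cells exposed to compounds for 48 or 72 hr at 37 degrees Celsius. Viability read as ATP-coupled luminescence with CellTiter-Glo after 10 min at room temperature.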
# HaCat [1] = assay: as above; details: Five cell lines viability, CellTiter-Glo ATP luminescence, 48-72 h; max response: hits give low values
# Summary of the method: as §1
# KB-3-1 = assay: as above; details: Five cell lines viability, CellTiter-Glo ATP luminescence, 48-72 h; max response: hits give low values
# Summary of the method: as §1
# NIH3T3 [2] = assay: as above; details: Five cell lines viability, CellTiter-Glo ATP luminescence, 48-72 h; max response: hits give low values
# Summary of the method: as §1
# MCC-13 = assay: qHTS assay to identify novel small-molecules to repurpose for Merkel cell carcinoma treatment (AID 1296009); details: MCC and control cell lines, CellTiter-Glo viability, 72 h; series mostly up to 46 µM; also: nearly all actives have a fitted effect of over 60% in size
# Summary of the method: (§2)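 Cells were treated for 72 hr at 37 degree celsius with compounds in 8- or 11-point dose response. Viability was read by CellTiter-Glo luminescence, normalized to no-cell (cytotoxicity) and DMSO controls.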
# MCC-26 = assay: as above; details: MCC and control cell lines, CellTiter-Glo viability, 72 h; series mostly up to 46 µM
# Summary of the method: as §2
# MKL-1 = assay: as above; details: MCC and control cell lines, CellTiter-Glo viability, 72 h; series mostly up to 46 µM
# Summary of the method: as §2
# MKL-2 = assay: as above; details: MCC and control cell lines, CellTiter-Glo viability, 72 h; series mostly up to 46 µM
# Summary of the method: as §2
# UISO = assay: as above; details: MCC and control cell lines, CellTiter-Glo viability, 72 h; series mostly up to 46 µM
# Summary of the method: as §2
# WaGa = assay: as above; details: MCC and control cell lines, CellTiter-Glo viability, 72 h; series mostly up to 46 µM
# Summary of the method: as §2
# CASKI = assay: Primary qHTS to identify gynecologic anti-cancer compounds using libraries of approved drugs and bioactive compounds (AID 1345084); details: Gynecologic cancer cell panel viability, ATPlite luminescence, 48 h; series mostly up to 57.5 µM; also: nearly all actives have a fitted effect of over 55% in size
# Summary of the method: (§3)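 In this quantitative HTS, cell killing is estimated from loss of ATP-dependent luciferase light. Cells see five compound concentrations over a 48 h exposure.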
# Es-2 = assay: as above; details: Gynecologic cancer cell panel viability, ATPlite luminescence, 48 h; series mostly up to 57.5 µM
# Summary of the method: as §3
# HeLa = assay: as above; details: Gynecologic cancer cell panel viability, ATPlite luminescence, 48 h; series mostly up to 57.5 µM
# Summary of the method: as §3
# JEG-3 = assay: as above; details: Gynecologic cancer cell panel viability, ATPlite luminescence, 48 h; series mostly up to 57.5 µM
# Summary of the method: as §3
# HEK293T [3] = assay: qHTS assay to identify novel small-molecules to repurpose for Merkel cell carcinoma treatment (AID 1296009); details: MCC and control cell lines, CellTiter-Glo viability, 72 h; series mostly up to 44.8 µM; also: nearly all actives have a fitted effect of over 60% in size
# Summary of the method: as §2
# C33A = assay: Primary qHTS to identify gynecologic anti-cancer compounds using libraries of approved drugs and bioactive compounds (AID 1345084); details: Gynecologic cancer cell panel viability, ATPlite luminescence, 48 h; series mostly up to 57.5 µM; also: nearly all actives have a fitted effect of over 55% in size
# Summary of the method: as §3
# Hek293T [4] = assay: as above; details: Gynecologic cancer cell panel viability, ATPlite luminescence, 48 h, control line for the selectivity index; series mostly up to 57.5 µM
# Summary of the method: as §3
# NIH3T3 [5] = assay: qHTS assay to identify novel small-molecules to repurpose for Merkel cell carcinoma treatment (AID 1296009); details: MCC and control cell lines, CellTiter-Glo viability, 72 h; at 44.8 µM (top of the series) unless noted; also: nearly all actives have a fitted effect of over 60% in size
# Summary of the method: as §2
# HACAT [6] = assay: as above; details: MCC and control cell lines, CellTiter-Glo viability, 72 h; at 44.8 µM (top of the series) unless noted
# Summary of the method: as §2
# Potency is read from the fitted curve at half-maximal effect.
smiles,measurement,setting,value
O=C1c2cccc(O)c2C(=O)c2c(O)cc(CO)cc21,max response,CRL-7250,-9.37%
same,max response,HaCat [1],-18.1%
same,max response,KB-3-1,-6.13%
same,max response,NIH3T3 [2],-5.61%
same,Potency,MCC-13,inactive
same,Potency,MCC-26,inactive
same,Potency,MKL-1,inactive
same,Potency,MKL-2,inactive
same,Potency,UISO,inactive
same,Potency,WaGa,inactive
O=C(Nc1cccc(Nc2ncc(Br)c(NCCc3cnc[nH]3)n2)c1)N1CCCC1,Potency,CRL-7250,4180 nM (active)
same,Potency,HaCat [1],9.35 µM (active)
same,Potency,KB-3-1,1320 nM (active)
same,Potency,NIH3T3 [2],4690 nM (active)
same,Potency,MCC-26,11800 nM (active)
same,Potency,MKL-2,5900 nM (active)
same,Potency,UISO,16600 nM (active)
same,Potency,WaGa,2960 nM (active)
C=CC(=O)Nc1ccc2ncnc(Nc3ccc(OCc4cccc(F)c4)c(Cl)c3)c2c1,Potency,CRL-7250,14600 nM (active)
same,Potency,HaCat [1],1.87 µM (active) and 580 nM (active)
same,Potency,KB-3-1,9350 nM (active)
same,Potency,MCC-13,3720 nM (active)
same,Potency,MKL-1,118 nM (active)
same,Potency,WaGa,33.2 nM (active)
same,Potency,CASKI,14100 nM (active)
same,Potency,Es-2,inactive
same,Potency,HeLa,inactive
same,Potency,JEG-3,inactive
O=C(CN1C(=O)C2(CCCC2)NC[C@H]1c1cc(F)cc(F)c1)Nc1ccc2c(c1)C[C@@]1(C2)C(=O)Nc2ncccc21,outcome,CRL-7250,inactive
same,max response,HaCat [1],3.79%
same,max response,KB-3-1,2.38%
same,max response,NIH3T3 [2],-4.62%
same,Potency,HEK293T [3],inactive
same,Potency,MCC-13,inactive
same,Potency,MCC-26,inactive
same,Potency,MKL-1,inactive
same,Potency,MKL-2,inactive
same,Potency,UISO,inactive
same,Potency,WaGa,inactive
COc1cc([C@@H]2c3cc4c(cc3[C@@H](O[C@@H]3O[C@@H]5CO[C@@H](c6cccs6)O[C@@H]5[C@H](O)[C@@H]3O)[C@H]3COC(=O)[C@H]23)OCO4)cc(OC)c1O,Potency,CRL-7250,16600 nM (active)
same,Potency,HaCat [1],0.59 µM (active)
same,Potency,KB-3-1,743 nM (active)
same,Potency,NIH3T3 [2],132 nM (active)
same,Potency,MCC-13,1660 nM (active)
same,Potency,MCC-26,2350 nM (active)
same,Potency,MKL-1,235 nM (active)
same,Potency,MKL-2,118 nM (active)
same,Potency,UISO,1870 nM (active)
CC(C)c1cc(C(C)C)c(CC(=O)NS(=O)(=O)Oc2c(C(C)C)cccc2C(C)C)c(C(C)C)c1,max response,CRL-7250,4.74% and 1.75%
same,max response,HaCat [1],0.698% and -52.4%
same,max response,KB-3-1,0.649%
same,Potency,MCC-13,inactive
same,Potency,MCC-26,inactive
same,Potency,MKL-1,inactive
same,Potency,MKL-2,inactive
same,Potency,WaGa,inactive
same,Potency,C33A,inactive
same,Potency,CASKI,inactive
same,Potency,Es-2,inactive
same,Potency,JEG-3,inactive
CNC(=O)c1ccc(Nc2cc(Nc3ccccc3S(=O)(=O)C(C)C)c3cc[nH]c3n2)nc1,Potency,CRL-7250,3320 nM (active)
same,Potency,HaCat [1],2.96 µM (active)
same,Potency,KB-3-1,1320 nM (active)
same,Potency,NIH3T3 [2],2350 nM (active)
same,Potency,MKL-1,2640 nM (active)
same,Potency,MKL-2,7430 nM (active)
same,Potency,UISO,5900 nM (active)
same,Potency,WaGa,4180 nM (active)
C=C[C@@H]1CN2CCC1C[C@H]2[C@H](O)c1ccnc2ccc(OC)cc12 (stereo not given in full),max response,CRL-7250,3.01%
same,max response,HaCat [1],-13.1%
same,max response,KB-3-1,-2.72%
same,max response,NIH3T3 [2],3.02%
same,Potency,MCC-13,inactive
same,Potency,MCC-26,inactive
same,Potency,MKL-1,inactive
same,Potency,MKL-2,inactive
same,Potency,UISO,inactive
same,Potency,WaGa,inactive
Cc1ccccc1C(=O)Nc1ccc(C(=O)N2CCCC(O)c3cc(Cl)ccc32)c(C)c1 (stereo not given),max response,CRL-7250,-23.5%
same,max response,HaCat [1],1.52%
same,outcome,KB-3-1,inactive
same,max response,NIH3T3 [2],-21%
same,Potency,MCC-13,inactive
same,Potency,MCC-26,inactive
same,Potency,MKL-1,inactive
same,Potency,MKL-2,inactive
same,Potency,UISO,inactive
same,Potency,WaGa,inactive
same,Potency,C33A,inactive
same,Potency,CASKI,inactive
same,Potency,Es-2,inactive
same,Potency,HeLa,inactive
same,Potency,Hek293T [4],inactive
same,Potency,JEG-3,inactive
CC[C@H]1OC(=O)[C@H](C)[C@@H](O[C@H]2C[C@@](C)(OC)[C@@H](O)[C@H](C)O2)[C@H](C)[C@@H](O[C@@H]2O[C@H](C)C[C@H](N(C)C)[C@@H]2O)[C@](C)(OC)C[C@@H](C)C(=O)[C@H](C)[C@@H](O)[C@]1(C)O,max response,CRL-7250,4.09%
same,max response,HaCat [1],3.25%
same,max response,KB-3-1,-5.56%
same,outcome,NIH3T3 [2],inactive
same,Potency,MCC-13,inactive
same,Potency,MCC-26,inactive
same,Potency,MKL-1,inactive
same,Potency,MKL-2,inactive
same,outcome,NIH3T3 [5],inactive
same,Potency,UISO,inactive
same,Potency,WaGa,inactive
Cc1cc(O)c2c(c1)C(=O)c1cccc(O)c1C2=O,outcome,CRL-7250,inactive
same,max response,HaCat [1],-2.05%
same,max response,KB-3-1,4.24%
same,max response,NIH3T3 [2],4.67%
same,Potency,HEK293T [3],inactive
same,Potency,MCC-13,inactive
same,Potency,MKL-1,inactive
same,Potency,MKL-2,inactive
same,Potency,UISO,inactive
same,Potency,WaGa,inactive
O=C(C=CC=Cc1ccc2c(c1)OCO2)N1CCCCC1,max response,CRL-7250,-3.96%
same,max response,HaCat [1],-2.24%
same,max response,KB-3-1,-6.15%
same,outcome,NIH3T3 [2],inactive
same,Potency,MCC-13,inactive
same,Potency,MKL-1,inactive
same,Potency,MKL-2,inactive
same,outcome,NIH3T3 [5],inactive
same,Potency,UISO,inactive
same,Potency,WaGa,inactive
CC(=CC(=O)Nc1ccccc1C(=O)O)c1ccc2ccccc2c1,max response,CRL-7250,-3.34%
same,outcome,HaCat [1],inactive
same,max response,KB-3-1,-21%
same,max response,NIH3T3 [2],-22.4%
same,outcome,HACAT [6],inactive
same,Potency,MCC-13,inactive
same,Potency,MKL-1,inactive
same,Potency,MKL-2,inactive
same,Potency,UISO,inactive
same,Potency,WaGa,inactive

# — PubChem BioAssay (NCATS)
